# Experimental data published in PubChem BioAssay AID1159580 (chemical genetic matrix, 2015).
# About 2,000 (36%) of roughly 5,500 compounds were called active. Not shown: some 18% with an inconclusive outcome. The list shows a part of the results. A number with no mark means an inactive call. No stated cut-off is given here; in the data, active means normalized growth mostly below about 0.91 (no sharp cut-off); inconclusive means no clear call, values can overlap the other calls; inactive means mostly above about 0.92.
# Test: chemical genetic growth profiling, strain panel (AID 1159580);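 further: tested at 20 µM; growth read once vehicle control cultures reached saturation at 30 °C; 1 = growth at the plate median or of vehicle wells; lower values mean less growth of the strain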
# Conditions: S. cerevisiae deletion strains, growth OD
structure (smiles),measurement,setting,value
COc1ccc2nc3ccccc3c(N)c2c1,normalized growth,"locus YAR019C, strain CDC15, hits give low values",0.6 (active)
same,normalized growth,"locus YBL105C, strain PKC1, hits give low values",0.592 (active)
same,normalized growth,"locus YBR135W, strain CKS1, hits give low values",0.722 (active)
same,normalized growth,"locus YBR136W, strain MEC1, hits give low values",0.657 (active)
same,normalized growth,"locus YBR160W, strain CDC28, hits give low values",0.661 (active)
same,normalized growth,"locus YDL017W, strain CDC7, hits give low values",0.636 (active)
same,normalized growth,"locus YDL028C, strain MPS1, hits give low values",0.679 (active)
same,normalized growth,"locus YDL108W, strain KIN28, hits give low values",0.737 (active)
same,normalized growth,"locus YDL214C, strain PRR2, hits give low values",0.203 (active)
same,normalized growth,"locus YDR052C, strain DBF4, hits give low values",0.701 (active)
same,normalized growth,"locus YDR054C, strain cdc34, hits give low values",0.625 (active)
same,normalized growth,"locus YDR477W, strain SNF1, hits give low values",0.198 (active)
same,normalized growth,"locus YER123W, strain YCK3, hits give low values",0.195 (active)
same,normalized growth,"locus YER133W, strain GLC7, hits give low values",0.215 (active)
same,normalized growth,"locus YFL029C, strain CAK1, hits give low values",0.579 (active)
same,normalized growth,"locus YFR003C, strain YPI1, hits give low values",0.652 (active)
same,normalized growth,"locus YFR019W, strain FAB1, hits give low values",0.208 (active)
same,normalized growth,"locus YGR040W, strain KSS1, hits give low values",0.21 (active)
same,normalized growth,"locus YGR052W, strain FMP48, hits give low values",0.235 (active)
same,normalized growth,"locus YGR092W, strain DBF2, hits give low values",0.227 (active)
same,normalized growth,"locus YHR030C, strain SLT2, hits give low values",0.188 (active)
same,normalized growth,"locus YHR079C, strain IRE1, hits give low values",0.206 (active)
same,normalized growth,"locus YHR082C, strain KSP1, hits give low values",0.27 (active)
same,normalized growth,"locus YHR205W, strain SCH9, hits give low values",0.151 (active)
same,normalized growth,"locus YIL147C, strain SLN1, hits give low values",0.63 (active)
same,normalized growth,"locus YJL095W, strain BCK1, hits give low values",0.227 (active)
same,normalized growth,"locus YJL157C, strain FAR1, hits give low values",0.176 (active)
same,normalized growth,"locus YJR016C, strain ILV3, hits give low values",0.699 (active)
same,normalized growth,"locus YJR066W, strain TOR1 (second series), hits give low values",0.246 (active)
same,normalized growth,"locus YJR066W, strain TOR1, hits give low values",0.233 (active)
same,normalized growth,"locus YKL048C, strain ELM1, hits give low values",0.264 (active)
same,normalized growth,"locus YKL067W, strain YNK1, hits give low values",0.19 (active)
same,normalized growth,"locus YKL101W, strain HSL1, hits give low values",0.193 (active)
same,normalized growth,"locus YKL193C, strain SDS22, hits give low values",0.659 (active)
same,normalized growth,"locus YKL203C, strain TOR2, hits give low values",0.204 (active)
same,normalized growth,"locus YLR113W, strain HOG1, hits give low values",0.257 (active)
same,normalized growth,"locus YLR133W, strain CKI1, hits give low values",0.199 (active)
same,normalized growth,"locus YLR403W, strain SFP1, hits give low values",0.11 (active)
same,normalized growth,"locus YML070W, strain DAK1, hits give low values",0.207 (active)
same,normalized growth,"locus YMR001C, strain CDC5, hits give low values",0.667 (active)
same,normalized growth,"locus YMR205C, strain PFK2 (second series), hits give low values",0.258 (active)
same,normalized growth,"locus YMR277W, strain FCP1, hits give low values",0.648 (active)
same,normalized growth,"locus YNL006W, strain LST8, hits give low values",0.611 (active)
same,normalized growth,"locus YNL020C, strain ARK1, hits give low values",0.196 (active)
same,normalized growth,"locus YNL161W, strain CBK1, hits give low values",0.525 (active)
same,normalized growth,"locus YNL183C, strain NPR1, hits give low values",0.283 (active)
same,normalized growth,"locus YNL207W, strain RIO2, hits give low values",0.645 (active)
same,normalized growth,"locus YNL222W, strain SSU72, hits give low values",0.638 (active)
same,normalized growth,"locus YNL307C, strain MCK1 (second series), hits give low values",0.202 (active)
same,normalized growth,"locus YOL078W, strain AVO1, hits give low values",0.689 (active)
same,normalized growth,"locus YOL136C, strain PFK27, hits give low values",0.205 (active)
same,normalized growth,"locus YOR061W, strain CKA2, hits give low values",0.186 (active)
same,normalized growth,"locus YOR119C, strain RIO1, hits give low values",0.221 (active)
same,normalized growth,"locus YOR231W, strain MKK1, hits give low values",0.225 (active)
same,normalized growth,"locus YOR329C, strain SCD5, hits give low values",0.607 (active)
same,normalized growth,"locus YPL031C, strain PHO85, hits give low values",0.214 (active)
same,normalized growth,"locus YPL153C, strain RAD53, hits give low values",0.216 (active)
same,normalized growth,"locus YPL204W, strain HRR25, hits give low values",0.198 (active)
same,normalized growth,"locus YPL209C, strain IPL1, hits give low values",0.624 (active)
same,normalized growth,"locus YPL256C, strain CLN2, hits give low values",0.252 (active)
same,normalized growth,"locus YPR025C, strain CCL1, hits give low values",0.637 (active)
same,normalized growth,"locus YPR106W, strain ISR1, hits give low values",0.679 (active)
same,normalized growth,"locus YPR111W, strain DBF20, hits give low values",1
same,normalized growth,"strain NNK1, hits give low values",0.537 (active)
same,normalized growth,"strain TSCII, hits give low values",0.58 (active)
